Assay outcomes as filed in PubChem.
Only some compounds are listed: those with a hit (about 6.6% of all), similar ones and a draw of the others.
KB-3-1 tox – KB-3-1 parental cell cytotoxicity; KB-3-1 viability, CellTiter-Glo ATP luminescence, 72 h; Potency, µM (series often up to 46.1 µM), usual class: cytotoxic; 400,000 tested, 1.4% active; note: % is set by controls: 0 for no effect and ±100 for the full control effect; nearly all actives have a fitted effect of over 60% in size
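Cytotoxicity measured as CellTiter-Glo luminescence after 72 h at 37 C. Compound titrations were pinned onto drug-naive KB-3-1 parental adenocarcinoma cells grown in DMEM with 10% FBS, and normalized data fitted to concentration-response curves.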
KB-V1 cytotox – kills drug-selected multidrug resistant KB-V1 cells; KB-V1 MDR cells viability, CellTiter-Glo, 72 h; Potency, µM (top dose mostly 46.1 µM), most hits filed as cytotoxic; 400,000 tested, 3.4% active; note: % is set by controls: 0 for no effect and ±100 for the full control effect; nearly all actives have a fitted effect of over 60% in size
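Luminescent ATP read-out (CellTiter-Glo, 10 min) measures survival of drug-selected KB-V1 MDR cells after 72 h, 37 degrees C compound exposure. Medium: phenol-red-free DMEM, 10% FBS. Values from fitted concentration-response curves.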
RGS4 inh – blocks human RGS4-accelerated GTP hydrolysis | 390,000 tested, 0.039% active | Potency, µM (series often up to 114 µM), inactives show at the top dose activity change, negative = inhibition, usual class: inhibitors | Transcreener GDP fluorescence polarization, RGS4-accelerated GTP hydrolysis | P49798; note: % is set by controls: 0 for no effect and ±100 for the full control effect; nearly all actives have a fitted effect of over 75% in size
Target sequence (P49798 whole entry, looked up): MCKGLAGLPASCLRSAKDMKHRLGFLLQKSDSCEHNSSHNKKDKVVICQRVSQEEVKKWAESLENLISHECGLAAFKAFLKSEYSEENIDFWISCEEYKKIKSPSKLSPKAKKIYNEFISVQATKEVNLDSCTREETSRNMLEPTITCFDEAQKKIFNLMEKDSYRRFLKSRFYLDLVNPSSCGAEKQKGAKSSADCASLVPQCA
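MLSMR compounds (23 nl, pin-transferred) preincubated 10 min at room temperature with a 500nM (2x) first reagent, then RGS4 at 900nM (2x) plus Transcreener GDP mix added; fluorescence polarization (620/688 nm) read before and after 90 min at 30 °C.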
PTAP TSG101 blk – blocks PTAP/TSG101 interaction to inhibit HIV-1 budding | Q99816 | Fluorescence polarization, FITC-PTAP peptide / Tsg101 binding | Potency, µM (titrated, usually from 115 µM), for the others: at the top dose activity change, negative = inhibition, usual class: inhibitors | 340,000 tested, under 10 active; active = well fitted inhibition curve with a large enough effect in the main read-out, with a control signal flat, not every such curve was filed as active; inconclusive = small, poorly fitted or top-dose-only effect, or effect the other way, or a change in a side signal; inactive = no such curve, though single readings can be large or run the other way; note: % of control where 0% means no effect
Target sequence (Q99816 whole entry, looked up): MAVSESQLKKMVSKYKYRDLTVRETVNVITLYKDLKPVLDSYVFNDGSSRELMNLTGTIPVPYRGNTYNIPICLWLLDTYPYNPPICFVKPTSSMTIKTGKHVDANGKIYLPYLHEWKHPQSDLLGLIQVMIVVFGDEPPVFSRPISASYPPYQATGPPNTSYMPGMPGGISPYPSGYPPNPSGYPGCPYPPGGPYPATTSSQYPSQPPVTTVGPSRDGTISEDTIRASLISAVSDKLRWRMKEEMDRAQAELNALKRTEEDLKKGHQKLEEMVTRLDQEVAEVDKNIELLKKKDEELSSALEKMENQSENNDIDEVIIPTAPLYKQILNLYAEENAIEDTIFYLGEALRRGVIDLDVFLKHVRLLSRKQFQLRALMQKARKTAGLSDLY
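Fluorescence polarization binding of Tsg101 binding domain (10 uM final) to FITC-labeled PTAP peptide (50 nM final) in HEPES pH 7.5 buffer with NaCl, Tween 20, EDTA, TCEP. Compounds added before peptide; binding 20 min at RT.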
SW480 rereplic – DNA re-replication induction in SW480 cells | SW480 DNA re-replication, Hoechst DNA content imaging, 48 h | Potency, µM (top dose mostly 46.1 µM), for inactives: at the top dose re-replication activation, hits mostly activators | 340,000 tested, 1.8% active | AID 624297; note: % of control where 0% means no effect; nearly all actives have a fitted effect of over 55% in size
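Readout is total intensity of Hoechst-stained nuclei, excited at 405 nm and collected at 500-530 nm. Compound treatment lasted 48 hr at 37 C in 5% CO2 before staining.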
MCF10A rerep – inducers of DNA re-replication in MCF 10A breast cells; MCF 10A DNA re-replication, Hoechst nuclear intensity, 48 h; Potency, µM (highest dose often 46.1 µM), for inactives: at the top dose activity, positive = re-replication, actives largely listed as activators; 350,000 tested, 2.9% active; note: % of control where 0% means no effect; nearly all actives have a fitted effect of over 50% in size
An asterisk follows results filed as active; ! = not active in a repeat; [ ] = remark or other dose. Unless noted, calls come from the whole dose curve; as a rule, active = well fitted curve in the direction sought with a large enough effect; inconclusive = small, poorly fitted or top-dose-only effect, or another doubt; inactive = no such curve, though single readings can be large; an effect the other way counts as inactive or inconclusive. Potency is the fitted concentration of half-maximal effect.

For C=CS(=O)(=O)N(Cc1ccccc1Br)[C@H](CO)Cc1ccccc1 the results were KB-3-1 tox inconclusive, KB-V1 cytotox inconclusive, RGS4 inh -2.1%, PTAP TSG101 blk 0.0%, SW480 rereplic inconclusive and MCF10A rerep 16.4µM*.
`COc1cccc(/C=N/NC(=S)NC2CC3CCC2C3)c1OC` (configuration not stated) gave KB-3-1 tox inactive, KB-V1 cytotox inactive, RGS4 inh 15.2%, PTAP TSG101 blk -3.0%, SW480 rereplic -15.8% and MCF10A rerep -0.4%.
For O=C(NC12CC3CC(CC(C3)C1)C2)c1cc2nc(-c3ccco3)cc(C(F)(F)F)n2n1 the results were KB-3-1 tox inactive, KB-V1 cytotox inactive, RGS4 inh -27.6%, PTAP TSG101 blk 1.9%, SW480 rereplic 14.6µM* and MCF10A rerep 3.66µM*.
`CCN1C(=O)c2ccccc2S(=O)(=O)c2ccc(C(=O)NCc3ccccc3Cl)cc21` gave KB-3-1 tox inactive, KB-V1 cytotox inactive and RGS4 inh -18.0%.
Screening O=C1CC(c2ccccc2)Cc2[nH]c(=O)c(-c3nc(-c4ccc(F)cc4)cs3)cc21 (configuration not stated) returned KB-3-1 tox 4.61µM*, KB-V1 cytotox inactive and RGS4 inh -15.9%.
Screening CNS(=O)(=O)c1cn(CC(=O)N2CCN(c3ccc(C)cc3C)CC2)cc1S(=O)(=O)NC returned KB-3-1 tox inactive, KB-V1 cytotox inactive and RGS4 inh 6.2%.
O=C(Nc1ccc(N2CCOCC2)c(Cl)c1)c1ccc(-n2cnnc2)cc1 was read as KB-3-1 tox inactive, KB-V1 cytotox inactive, RGS4 inh 2.4%, PTAP TSG101 blk -3.4%, SW480 rereplic -7.2% and MCF10A rerep 2.2%.
Screening Cn1c(C(=O)OCC(=O)NCc2ccc(F)cc2)cc2occc21 returned KB-3-1 tox inactive, KB-V1 cytotox inactive, RGS4 inh -31.0%, PTAP TSG101 blk 0.6%, SW480 rereplic -0.8% and MCF10A rerep 2.91µM*.
For Cc1cc(Nc2ccccc2O)nc(C)n1 the results were KB-3-1 tox inactive, KB-V1 cytotox inconclusive and RGS4 inh 13.0%.
COc1cc(N2C(=O)C=CC2=O)c(OC)cc1Cl was read as KB-3-1 tox inconclusive, KB-V1 cytotox inconclusive, RGS4 inh inconclusive, PTAP TSG101 blk -0.1%, SW480 rereplic inconclusive and MCF10A rerep 5.8µM*.
`O=C(O)CCSc1nnc(CNc2ccc(Cl)cc2)n1Cc1ccccc1` gave KB-3-1 tox inactive, KB-V1 cytotox inactive, RGS4 inh -1.1%, PTAP TSG101 blk -2.3%, SW480 rereplic 0.231µM* and MCF10A rerep 1.5%.
Screening Cc1cc2c(=Cc3ccc(N(C)C)cc3)c3ccccc3n2[n+]1C returned KB-3-1 tox inactive, KB-V1 cytotox inactive, RGS4 inh inconclusive, PTAP TSG101 blk 26.7%, SW480 rereplic inconclusive and MCF10A rerep -7.0%.
Screening N#CC1=C(N)SC(N)=C(C#N)C1c1cccc(Oc2ccccc2)c1 returned KB-3-1 tox inactive, KB-V1 cytotox inactive, RGS4 inh inconclusive, PTAP TSG101 blk 0.1%, SW480 rereplic 8.2% and MCF10A rerep inconclusive.
`CCOc1ccccc1CNC(=O)C1CCN(c2nnc(-n3c(C)ccc3C)s2)CC1` gave RGS4 inh -2.4%.
CCOC(=O)C1CCN(C(=O)C2CCN(c3nnc(C)c4c(C)n(-c5ccccc5)nc34)CC2)CC1 was read as RGS4 inh -1.7%.
Screening C=C1C(=O)[C@]23C[C@H]1CCC2[C@@]1(C)C(C[C@@H]3O)[C@](C)(C(=O)OC)CC[C@@H]1OC(C)=O (some centres not stated) returned KB-3-1 tox inconclusive and KB-V1 cytotox 16.4µM*.
For CCc1cccc(NC(=O)C(Cc2ccccc2)NS(=O)(=O)c2ccc3c(c2)c(=O)n(C)c(=O)n3C)c1 (configuration not stated) the results were KB-3-1 tox inactive, KB-V1 cytotox inactive and RGS4 inh 11.3%.
`COc1ccc(NC(=O)C2COc3ccccc3O2)cc1S(=O)(=O)N1CCOCC1` (configuration not stated) gave KB-3-1 tox inactive, KB-V1 cytotox 13µM*, RGS4 inh 14.8%, PTAP TSG101 blk 1.9%, SW480 rereplic -3.7% and MCF10A rerep 1.9%.
CC(C)(C)[C@@H]1CCC(=O)N(CC[C@H](N=[N+]=[N-])c2ccccc2)CC1 was read as KB-3-1 tox inactive, KB-V1 cytotox 20.6µM*!, RGS4 inh -16.2%, SW480 rereplic -1.0% and MCF10A rerep 20.6µM*.
Cc1c(C(=O)NCc2cccc(Cl)c2)sc2ncnc(N(C)C3CCCCC3)c12 was read as KB-3-1 tox inactive, KB-V1 cytotox inactive and RGS4 inh 8.5%.
`Clc1ccc(Cn2c(-c3cccnc3Cl)nc3ccccc32)c(Cl)c1` gave KB-3-1 tox inconclusive, KB-V1 cytotox 23.1µM*, RGS4 inh -37.8%, PTAP TSG101 blk 3.7%, SW480 rereplic 3.6% and MCF10A rerep 16.4µM*.
O=C(CSCc1ccccc1Br)N/N=C/c1ccc(OCC(=O)N2CCCCC2)cc1 was read as KB-3-1 tox inactive, KB-V1 cytotox inactive, RGS4 inh 5.9%, PTAP TSG101 blk 0.3% and MCF10A rerep 0.7%.
For Cc1cc(S(=O)(=O)NC2CCCCC2)ccc1OCC(=O)NCc1ccccn1 the results were KB-3-1 tox inactive, KB-V1 cytotox 18.4µM*, RGS4 inh -13.5%, PTAP TSG101 blk -6.6%, SW480 rereplic 27.9% and MCF10A rerep 18.7%.
COc1ccc(-c2ccc(/C=C3/C(=N)N4C(C)=CSC4=NC3=O)o2)c([N+](=O)[O-])c1 was read as KB-3-1 tox inactive, KB-V1 cytotox inconclusive, RGS4 inh inconclusive, PTAP TSG101 blk -3.3%, SW480 rereplic 8.9% and MCF10A rerep 20.6µM*.
Screening CC1CC(C)(C)NC(=S)N1CCC(=O)Nc1ccc2c(c1)OCCO2 (configuration not stated) returned KB-3-1 tox 23.1µM*, KB-V1 cytotox inconclusive, RGS4 inh -12.6%, PTAP TSG101 blk -3.1%, SW480 rereplic inconclusive and MCF10A rerep inconclusive.
`CCOC(=O)c1c(NC(=S)N2CCN(C)CC2)sc(C)c1-c1ccccc1` gave KB-3-1 tox inactive, KB-V1 cytotox inactive, RGS4 inh inconclusive, PTAP TSG101 blk 2.4%, SW480 rereplic inconclusive and MCF10A rerep 25.9µM*.
Screening Clc1cccc(-c2nc(NCc3cccnc3)c3ccccc3n2)c1 returned KB-3-1 tox inactive, KB-V1 cytotox 14.6µM*, RGS4 inh -36.0%, PTAP TSG101 blk -7.5%, SW480 rereplic 15.1% and MCF10A rerep inconclusive.
